Reference: PMC4336329 (PLoS ONE, 2015)
The whole screen tested about 310,000 compounds, of which about 14,000 (4.5%) showed an effect of 50% or more. Effects have a minus sign here. The sample as a whole holds a higher share of strong results than the screen did.

target: human ether-à-go-go-related gene (hERG) potassium channel (human, UniProt Q12809); test: primary screen, population patch clamp on CHO cells stably expressing hERG; higher = less effect of the substance
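Further: peak tail current of the secondary pulse compared with the same well before compound.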

Sequence of human ether-à-go-go-related gene (hERG) potassium channel (Q12809 whole entry, looked up): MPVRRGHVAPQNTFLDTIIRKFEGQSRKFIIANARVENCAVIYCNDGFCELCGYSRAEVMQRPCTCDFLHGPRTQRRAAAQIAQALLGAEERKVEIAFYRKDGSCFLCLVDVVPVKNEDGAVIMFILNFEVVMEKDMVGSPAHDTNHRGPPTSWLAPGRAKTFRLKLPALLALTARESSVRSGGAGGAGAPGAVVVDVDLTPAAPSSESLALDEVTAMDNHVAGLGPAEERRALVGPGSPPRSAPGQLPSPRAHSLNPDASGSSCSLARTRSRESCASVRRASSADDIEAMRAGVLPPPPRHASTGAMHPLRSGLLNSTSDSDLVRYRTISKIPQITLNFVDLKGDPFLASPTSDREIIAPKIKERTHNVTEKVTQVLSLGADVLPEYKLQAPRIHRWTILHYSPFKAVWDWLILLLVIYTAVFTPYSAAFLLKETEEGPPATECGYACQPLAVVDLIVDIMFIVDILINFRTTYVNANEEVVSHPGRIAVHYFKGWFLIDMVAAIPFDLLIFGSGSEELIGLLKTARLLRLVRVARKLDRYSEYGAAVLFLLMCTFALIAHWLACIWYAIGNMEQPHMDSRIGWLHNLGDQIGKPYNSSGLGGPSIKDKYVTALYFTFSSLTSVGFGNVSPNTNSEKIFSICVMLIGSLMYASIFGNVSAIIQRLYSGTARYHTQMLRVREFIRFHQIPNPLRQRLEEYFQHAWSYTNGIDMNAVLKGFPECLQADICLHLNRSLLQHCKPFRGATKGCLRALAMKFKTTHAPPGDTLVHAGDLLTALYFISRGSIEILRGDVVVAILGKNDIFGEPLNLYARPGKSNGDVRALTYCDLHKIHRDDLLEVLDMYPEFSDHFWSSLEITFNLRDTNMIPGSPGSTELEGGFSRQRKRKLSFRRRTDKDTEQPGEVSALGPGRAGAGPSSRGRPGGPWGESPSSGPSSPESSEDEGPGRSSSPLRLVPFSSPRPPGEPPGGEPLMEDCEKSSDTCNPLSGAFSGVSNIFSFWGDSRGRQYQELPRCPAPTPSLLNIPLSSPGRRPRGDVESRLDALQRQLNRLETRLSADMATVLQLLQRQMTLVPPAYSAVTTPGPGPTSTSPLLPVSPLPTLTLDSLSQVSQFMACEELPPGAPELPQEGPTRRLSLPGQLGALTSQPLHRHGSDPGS

| SMILES | hERG current change (%, negative = inhibition) at 10uM [%] |
| --- | --- |
| COc1ccccc1NC(=O)CCCC(=O)OCC(F)(F)C(F)F | -1.37 |
| CC1=C(C(=O)NCCN2CCN(C)CC2)C2(CCC(C)CC2)OC1=O (centres unmarked) | 6.17 |
| CC(OC(=O)c1cccc([N+](=O)[O-])c1)C(=O)NCc1ccc2c(c1)OCO2 (centres unmarked) | -11.4 |
| CCN(CC)CCN(C(=O)c1ccc(C(C)=O)cc1)c1nc2ccc(Cl)cc2s1.Cl | -30.2 |
| CC1(C(=O)N2CCN(c3ccc([N+](=O)[O-])cc3)CC2)CC1(Cl)Cl (centres unmarked) | -72.7 |
| COc1ccccc1/C(O)=C(\C#N)c1nc2ccccc2[nH]1 | 15 |
| O=C(Nc1ccccc1)c1ccccc1N=Cc1ccccc1O | 2.2 |
| O=C(c1ccc(-n2cncn2)c([N+](=O)[O-])c1)N1CCN(S(=O)(=O)c2ccc(F)c(F)c2)CC1 | -72.7 |
| Cn1cccc1-c1cc(C(=O)N/N=C/c2cccc(O)c2)[nH]n1 | -7.31 |
| CC1CCN(CCCNC(=O)c2ccc3c(Cl)c4c(nc3c2)CCCC4)CC1 | -40.9 |
| O=C1c2ccc(Oc3ccc([N+](=O)[O-])cc3)cc2C(=O)N1CCO | -52.8 |
| CN(C)C1=NC[C@H](Cc2ccccc2)N1CCc1ccc(F)cc1 | -60.6 |
| CC(=O)Nc1ccc(OCc2cnc(Cl)s2)cc1 | 11.3 |
| CN1CCN(C(c2cccc(Cl)c2)c2ccccc2Cl)CC1.O=C(O)/C=C\C(=O)O (centres unmarked) | -73.1 |
| CC(C)CC(=O)Nc1ccccc1-c1nnn(CC(=O)N2CCOCC2)n1 | -2.78 |
| O=C(C1CCCCC1)N1CCc2[nH]c3ccc(F)cc3c2C1 | -3.94 |
| CC(=O)N1CCN(c2cc(N3CCCC3)c(F)cc2[N+](=O)[O-])CC1 | 5.05 |
| COc1ccc(C(=O)N2CCCC2)cc1S(=O)(=O)N1CCOCC1 | -1.7 |
| CC(=O)NCCC(=O)Nc1nc(-c2ccccc2Cl)cs1 | -9.76 |
| O=C(NCc1ccccc1)/C(=C/c1ccc([N+](=O)[O-])cc1)NC(=O)c1ccco1 | -62.7 |
| O=S(=O)(NCC(c1ccco1)N1CCN(c2ccccc2F)CC1)c1ccc(F)cc1 (centres unmarked) | -11.2 |
| CN1CCN(C(=O)c2cc(=O)c3cc(Cl)ccc3o2)CC1 | -28.1 |

| SMILES | hERG current change (%, negative = inhibition) at 10uM [%] |
| --- | --- |
| O=C(Nc1ccc(Cl)c([N+](=O)[O-])c1)c1cnccn1 | -10.4 |
| CCCNC(=O)c1oc2ccc3c(c2c1C)C=CC(C)(C)O3 | 0.704 |
| Cc1cccc2nc(Cn3c(=O)n(CCCC(=O)NCc4ccco4)c(=O)c4ccccc43)cc(=O)n12 | -23 |
| Cc1ccc(C)c(S(=O)(=O)N2CCCC2CNC(=O)C(=O)NCC2CCCO2)c1 (centres unmarked) | -15.5 |
| Cc1c(C(=O)C(=O)NCCc2ccc(S(N)(=O)=O)cc2)c2ccccc2n1C | -13.4 |
| CCCCn1c(O)c(N=NC(=O)c2ccncc2)c2cc(Br)ccc21 | -68.1 |
| CCc1ccc(Nc2cc(C(=O)NCCCN3CCOCC3)c3ccccc3n2)cc1 | -35.5 |
| CCOc1ccc(/C=N/N(C)c2ccccc2)cc1OC | 15.8 |
| NS(=O)(=O)c1ccc(CCNC(=O)/C=C/c2ccc([N+](=O)[O-])cc2)cc1 | -69.8 |
| O=C(CN1CCOCC1)Nc1ccccc1NC(=O)C1CCN(c2ncccn2)CC1 | 9.55 |
| C/[N+]([O-])=C\c1coc2ccccc2c1=O | -1.4 |
| O=C(CN1C(=O)c2ccccc2C1=O)NN1C(=O)c2ccccc2C1=O | 1.18 |
| Cc1cc(C)cc(NC(=O)CN2CCc3ccccc3C2)c1 | -10.2 |
| Cc1cc(NC(=O)Cn2cnc3c(nnn3-c3cccc(F)c3)c2=O)no1 | 5.01 |
| Cc1ccc(CN2CCN(/N=C/c3ccccc3)CC2)cc1 | -12.7 |
| CN(C)C(=O)c1ccc(NC(=O)c2ccccc2Sc2ccccc2C#N)cc1 | 1.57 |
| CC(=O)N1c2ccc(S(=O)(=O)NCCC(=O)Nc3ccc(OC(F)(F)F)cc3)cc2CC1C (centres unmarked) | -13.6 |
| CCc1nn2c(=O)cc(COC(=O)c3ccc(SC)cc3OC)nc2s1 | -18.7 |
| CC1CC(C)CN(C(=O)/C(=C\c2ccccc2)c2ccccc2)C1 (centres unmarked) | -27.4 |
| Cc1ccccc1C(=O)N1CCC(C(=O)N2CCCc3ccccc32)CC1 | -1.08 |
| O=C(C1=C[C@H](c2ccc(C(F)(F)F)cc2)C[C@H](OCCCCO)O1)N1CCN(Cc2ccc3c(c2)OCO3)CC1 | -44.1 |
| CCOc1ccc(C(=O)Nc2ccc(N3CCCC3)cc2)cc1 | 3.89 |

| SMILES | hERG current change (%, negative = inhibition) at 10uM [%] |
| --- | --- |
| CCC(C)N1C(=O)N(C)C2NC(=O)NC21 (centres unmarked) | -2.9 |
| O=C(COC(=O)c1cc([N+](=O)[O-])ccc1N1CCOCC1)NCCc1ccccc1 | -45.4 |
| CON(C)c1nc(Oc2ccc(=O)[nH]n2)nc(N(C)C)n1 | -9.3 |
| Cc1cc(SCC(=O)Nc2c(C)n(C)n(-c3ccccc3)c2=O)nc2ccccc12 | -38.7 |
| CS(=O)(=O)N1CCCC(C(=O)NCCCN2CCC(Cc3ccccc3)CC2)C1 (centres unmarked) | -33.5 |
| Cc1ccc2c(c1)c1nnc(SCC(=O)N3CCN(c4ccc(F)cc4)CC3)nc1n2CC(=O)O | -63.1 |
| CC(Cl)C(=O)NNC(=O)CNS(=O)(=O)c1ccccc1 (centres unmarked) | -0.478 |
| CC(NC(=O)C(=O)NCCN1CCN(C(=O)c2ccccc2Br)CC1)c1ccccc1 (centres unmarked) | 6.37 |
| O=C(Nc1nccs1)c1ccc(F)c(S(=O)(=O)N2CCOCC2)c1 | -18.8 |
| CC(C)CCC1(CCNC(=O)c2cccs2)CCOC(C)(C)C1 (centres unmarked) | -8.99 |
| Cc1c(C)c2ccc(OCC(=O)N3CCN(c4ccc(F)cc4)CC3)c(C)c2oc1=O | 2.26 |
| Brc1cccc(-c2nnc3sc(CN4CCCCC4)cn23)c1 | -11 |
| COc1ccc(C(C(N)=O)c2ncc(C(F)(F)F)cc2Cl)cc1 (centres unmarked) | 4.78 |
| CCN(CC)S(=O)(=O)c1cccc(-c2nnc(SCC(N)=O)n2N)c1 | -28.9 |
| CC(Sc1nc(-c2ccccc2)cc(C(F)(F)F)n1)C(=O)NCc1ccco1 (centres unmarked) | 10.2 |
| Brc1cccc(OCCN2CCc3ccccc3C2)c1.Cl | -5.84 |
| Cc1ccc(C)c(N(CC(=O)NN=C2CCCCCCC2)S(C)(=O)=O)c1 | -5.63 |
| CCO[C@@H]1OC(C(=O)N2CCOCC2)=C[C@H](c2cn(C(C)=O)c3ccccc23)[C@H]1CCCO | -20.3 |
| CCOC(=O)c1sc(=S)n(C)c1NC(=O)c1cccc(Br)c1 | 5.67 |
| CCCn1c(NCc2ccc(N(C)C)cc2)nc2ccccc21 | -40.2 |
| Br.N=c1n(CCN2CCCCC2)c2ccccc2n1CC(=O)c1cccs1 | -25.2 |
| CCOC(=O)N1CCN(C(=O)c2ccccc2CCc2ccccc2)CC1 | -59.1 |

| SMILES | hERG current change (%, negative = inhibition) at 10uM [%] |
| --- | --- |
| O=C1C2C3C=CC(C4CC34)C2C(=O)N1CCc1ccccc1 (centres unmarked) | 3.23 |
| CC1CCCN(CCCNC(=O)c2cc3c(s2)-c2ccccc2OC3)C1 (centres unmarked) | -76.4 |
| CCOC(=O)C1CCN(CCC(=O)Nc2cccc(C)c2)CC1.Cl | -66.8 |
| CCn1c(O)c(C=Nc2ccccc2)sc1=O | 13.9 |
| CCOCCCNC(=S)N1CCCN(c2nc3cc(C)ccc3cc2C#N)CC1 | -30.9 |
| CCCNC(=O)c1ccc2nc(-c3ccccc3)c(-c3ccccc3)nc2c1 | 9.38 |
| Oc1ccccc1-c1nc(NCCN2CCOCC2)c2ccccc2n1 | -26.2 |
| CCN(CC)S(=O)(=O)c1ccc2c(c1)nc(SCC(=O)N(C)C1CCS(=O)(=O)C1)n2CC (centres unmarked) | 6.94 |
| COc1ccc(CNn2c(-c3cccc(C)c3)nc3ccccc3c2=O)cc1OC | -73.6 |
| O=S(=O)(NCC(c1ccccc1)N1CCC(O)CC1)c1ccc(Cl)cc1 (centres unmarked) | -19.6 |
| CC1Nc2ccccc2C(=O)N1NC(=O)c1ccc(Br)cc1 (centres unmarked) | -9.66 |
| COC(=O)CN(c1cccc(C(C)=O)c1)S(C)(=O)=O | 9.02 |
| O=C(NCc1cccc(C(F)(F)F)c1)C1CCCN(c2ncccn2)C1 (centres unmarked) | -37.1 |
| CCn1cnc2cc(NCc3ccc(Cl)cc3)ccc21 | -68 |
| O=C(C1=C[C@H](c2ccc3c(c2)OCO3)C[C@H](OCCCCO)O1)N1CCN(Cc2ccc3c(c2)OCO3)CC1 | -69.1 |
| COCCn1c(-c2ccc(OC(F)(F)C(F)C(F)(F)F)cc2)nc2c1c(=O)[nH]c(=O)n2CC(C)C (centres unmarked) | -19.5 |
| CCCCCn1c(CN2CCN(Cc3ccccc3)CC2)nc2c1c(=O)[nH]c(=O)n2C | -72.3 |
| COc1ccccc1N1CCN(Cc2ccc3c(c2)OCO3)CC1 | -20.1 |
| CCC(C)c1ccc2oc(-c3ccc(NC(=O)c4ncn[nH]4)cc3)nc2c1 (centres unmarked) | -1.89 |
| CN(CC(=O)O/N=C(\N)c1cccc([N+](=O)[O-])c1)S(=O)(=O)c1ccccc1 | -24.4 |
